Results filed as inconclusive are left out. Active and inactive are the calls of the source. The calls were made as follows, unless noted: active = hit-call score of the fitted dose curve at least 0.9, where 1 is the maximum; inactive = score below 0.9.
System: not listed separately
Test: CCTE_Shafer_MEA_dev_burst_rate: CCTE's Neural Network Formation Assay for Burst Rate, Shafer Lab (AID 2284042)
Method in brief: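 Exposure ran continuously over 12 days of network development in rat cortical cultures, with compound refreshed during full media changes on DIV 5 and 9. Single-electrode bursts per recording time, well-mean over active electrodes, trapezoidal AUC across days 5–12, fitted downward relative to DMSO.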

Row | Structure (SMILES) | outcome
1 | N#CCCNCCC#N | inactive
2 | CC(C)Cc1ccc(C(C)C(=O)O)cc1 (stereo not drawn) | inactive
3 | CCCCC(CC)COC(=O)COc1ccc(Cl)cc1C (stereo not drawn) | inactive

System: not listed separately
Test: CCTE_Shafer_MEA_dev_bursting_electrodes_number: CCTE's Neural Network Formation Assay for Number of Bursting Electrodes, Shafer Lab (AID 2284043; active = hit-call score of the fitted dose curve at least 0.9, where 1 is the maximum;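 as to AC50: potency is for loss of bursting electrodes relative to DMSO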)
Method in brief: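 Rat cortical primary neurons, 48-well MEA, 16 electrodes/well; dosing DIV 0–12, re-dosed with full media change DIV 5, 9. Recordings DIV 5/7/9/12, AxIS adaptive spike detector; bursting electrode = ≥1 burst/2 min. AUC across days; loss of signal vs DMSO.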

Row | Structure (SMILES) | outcome | AC50
4 | N#CCCNCCC#N | inactive | 
5 | CC(C)Cc1ccc(C(C)C(=O)O)cc1 (stereo not drawn) |  | 2.98 µM (active)
6 | CCCCC(CC)COC(=O)COc1ccc(Cl)cc1C (stereo not drawn) | inactive | 

System: not listed separately
Test: CCTE_Shafer_MEA_dev_per_burst_interspike_interval: CCTE's Neural Network Formation Assay for Burst Interspike Interval, Shafer Lab (AID 2284044);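 also: mean spike spacing inside bursts as AUC over recordings on days 5 7 9 12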
Method in brief: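 Developmental network-formation MEA in primary rat cortical cultures with exposure spanning days 0–12. Within-burst ISI is averaged per well and integrated across recording days by area under the curve, with DMSO as negative control baseline.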

Row | Structure (SMILES) | outcome
7 | N#CCCNCCC#N | inactive
8 | CC(C)Cc1ccc(C(C)C(=O)O)cc1 (stereo not drawn) | inactive
9 | CCCCC(CC)COC(=O)COc1ccc(Cl)cc1C (stereo not drawn) | inactive

System: not listed separately
Test: CCTE_Shafer_MEA_dev_burst_duration_mean: CCTE's Neural Network Formation Assay for Mean Burst Duration, Shafer Lab (AID 2284045)
Method in brief: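 Rat cortical cultures, 1.5 x 10^5 cells/well with laminin drop; continuous dosing days 0–12, media plus treatment refreshed DIV 5, 9. AxIS adaptive spike detection; mean single-electrode burst duration, AUC over four recordings, negative direction vs DMSO.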

Row | Structure (SMILES) | outcome
10 | N#CCCNCCC#N | inactive
11 | CC(C)Cc1ccc(C(C)C(=O)O)cc1 (stereo not drawn) | inactive
12 | CCCCC(CC)COC(=O)COc1ccc(Cl)cc1C (stereo not drawn) | inactive

System: not listed separately
Test: CCTE_Shafer_MEA_dev_interburst_interval_mean: CCTE's Neural Network Formation Assay for Mean Interburst Interval, Shafer Lab (AID 2284046);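 also: well-mean interburst interval of bursting electrodes as AUC over four recording days; curve fitted for decrease in interburst interval relative to DMSO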
Method in brief: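 Primary rat cortical neurons on PEI-coated 48-well MEA plates (laminin added with cells at plating) (16 electrodes/well), exposed from plating day 0 with renewal at DIV 5 and 9. Mean inter-burst interval averaged over bursting electrodes, AUC across days 5, 7, 9, 12; DMSO baseline.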

Row | Structure (SMILES) | outcome | AC50
13 | N#CCCNCCC#N | inactive | 
14 | CC(C)Cc1ccc(C(C)C(=O)O)cc1 (stereo not drawn) |  | 0.962 µM (active)
15 | CCCCC(CC)COC(=O)COc1ccc(Cl)cc1C (stereo not drawn) | inactive | 

System: not listed separately
Test: CCTE_Shafer_MEA_dev_inter_network_spike_interval_mean: CCTE's Neural Network Formation Assay for Mean Inter-network Spike Interval, Shafer Lab (AID 2284047)
Method: CCTE_Shafer_MEA_dev assay is conducted using Axion Biosystems 48 well microelectrode array (MEA) plates and Maestro recording system. Each well of the MEA plate contains a grid of 16 microelectrodes embedded in the culture surface. Electrically active cells, such as neurons, can be cultured over the electrodes, and electrical activity in these cells can be recorded extracellularly. The spontaneous firing of neurons is captured from each electrode on a microsecond timescale providing both temporally and spatially precise data. […] The CCTE_Shafer_MEA_dev assay uses primary cultures of rat cortical neurons. Recordings are made on days post-plating 5, 7, 9 and 12. As these cultures mature over time, neural networks develop functional activity and form cohesive networks in which electrical activity can be highly coordinated. CCTE_Shafer_MEA_dev_inter_network_spike_interval_mean is 1 of 19 assay components of the CCTE_Shafer_MEA_dev assay. It measures the average time interval between network spikes (temporally-clustered groups of actional potential firing across multiple electrodes) as the average time between peaks of consecutive network spikes during a recording in a microelectrode array (MEA) using Axion Biosystems Maestro 768 channel amplifier with the AxIS adaptive spike detector. To collapse across multiple recordings made on days post-plating 5, 7, 9 and 12, the trapezoidal area-under-the-curve of the component is calculated.Data from the assay component CCTE_Shafer_MEA_dev_inter_network_spike_interval_mean was analyzed into 1 assay endpoint. This assay endpoint, CCTE_Shafer_MEA_dev_inter_network_spike_interval_mean, was analyzed in the negative analysis fitting direction relative to DMSO as the negative control and baseline of activity. Using a type of functional reporter, gain or loss-of-signal activity can be used to understand electrical activity.
On the day prior to culture, each well was coated thoroughly with 150 uL of 0.05% polyethyleneimine (PEI, Sigma Cat P3143) in 50 mM HEPES (Sigma Cat H7523) at a pH of 8. The plate was incubated at 37C for one hour. PEI was rinsed out with 500 uL of sterile water three times. Plates were stored at 4C until the day of culture. This culture was plated at a seeding density of 1.5 x 10^5 cells/well on a 48-well MEA plate, prepared as described above. Cells were administered via a 25 uL media/laminin ([…]; Sigma Cat L2020-1MG) drop directly onto the microelectrode array, as adding the cells with the laminin results in better attachment than pre-coating with laminin. After 2 hours, an additional 475 uL of cortical media was added and the cells returned to the incubator. Exposure starts at day 0 of plating and is continued over twelve days of network development until the experiment is terminated. Cells are fed with fresh medium on DIV 5 and 9, following the recordings on those days. The entire volume of media in the well is exchanged and any vehicle or compound treatment is renewed. Complete details are found in OP-NHEERL/ISTD/SBB/TJS/2015-03-r0 (available on request, email shafer.tim@epa.gov). Measurement of the electrical activity is non-invasive, and recordings can be made from the same plate over multiple different days of the culture. In cortical neurons, this allows for the measurement of extracellular action potentials over the period during which networks form in the MEA plate.

Row | Structure (SMILES) | outcome
16 | N#CCCNCCC#N | inactive
17 | CC(C)Cc1ccc(C(C)C(=O)O)cc1 (stereo not drawn) | inactive
18 | CCCCC(CC)COC(=O)COc1ccc(Cl)cc1C (stereo not drawn) | inactive

System: not listed separately
Test: CCTE_Shafer_MEA_dev_network_spike_number: CCTE's Neural Network Formation Assay for Number of Network Spikes, Shafer Lab (AID 2284048);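 also: synchronized bursts across electrodes counted on days 5 7 9 12 and integrated as AUC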
Method in brief: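 Rat cortical primary cultures on 48-well MEA (16 electrodes/well); continuous exposure DIV 0–12, full medium and treatment exchange DIV 5, 9. Readout: network spike count, AxIS adaptive detection, recordings DIV 5/7/9/12 collapsed to AUC; loss-of-signal fit, DMSO baseline.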

Row | Structure (SMILES) | outcome
19 | N#CCCNCCC#N | inactive
20 | CC(C)Cc1ccc(C(C)C(=O)O)cc1 (stereo not drawn) | inactive
21 | CCCCC(CC)COC(=O)COc1ccc(Cl)cc1C (stereo not drawn) | inactive

System: not listed separately
Test: CCTE_Shafer_MEA_dev_network_spike_peak: CCTE's Neural Network Formation Assay for Mean Number of Electrodes in Network Spike, Shafer Lab (AID 2284049);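 as to AC50: fitted for loss of signal meaning fewer electrodes in network spikes than DMSO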
Method in brief: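 Network-spike peak electrode count from recordings on days 5, 7, 9 and 12 was combined as trapezoidal area under the curve. Rat cortical cultures were treated continuously from plating, with compound renewed at each feed (DIV 5, 9); fits versus DMSO.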

Row | Structure (SMILES) | outcome | AC50
22 | N#CCCNCCC#N | inactive | 
23 | CC(C)Cc1ccc(C(C)C(=O)O)cc1 (stereo not drawn) |  | 15 µM (active)
24 | CCCCC(CC)COC(=O)COc1ccc(Cl)cc1C (stereo not drawn) | inactive | 

System: DIO2 (gene 1734)
Test: CCTE_GLTED_hDIO2: CCTE's human Deiodinase 2 (DIO2) Inhibition Assay, Great Lakes Toxicology and Ecology Division (GLTED) Lab (AID 2284050; active = hit-call score of the fitted dose curve at least 0.9, where 1 is the maximum)
Method in brief: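 Inhibition is judged by reduced iodide release: uninhibited human DIO2 frees iodide from substrate over 3 h, measured afterward by Sandell-Kolthoff colorimetry. Iodinated chemicals or nitrite, iron and thiocyanate may interfere.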

Row | Structure (SMILES) | AC50
25 | CCCCC/C=C\C=C\C(=O)OCC | 44.2 µM (active)
26 | C=C(C)C(=O)OCCC(C)OC(=O)C(=C)C (stereo not drawn) | 49.6 µM (active)
27 | CC(=O)OC/C=C(C)/C=C/C=C(C)/C=C/C1=C(C)CCCC1(C)C | 52.6 µM (active)
28 | CCCCCCCCOC(=O)c1ccc(O)cc1 | 92.9 µM (active)

— PubChem BioAssay (EPA / NIEHS)
